Screens (PubChem)
PfHsp40 yeast = rescue of yeast from PfHsp40 toxicity, primary screen, S. cerevisiae, ATP luminescence. S. cerevisiae expressing PfHsp40, growth rescue. growth rescue, % at 12.5 µM. 340,000 tested, 0.68% active; in the data active means growth rescue above about 28%, passing the limit was not always enough; inconclusive means no clear call, values can overlap the other calls;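 further: yeast W303a lacking pdr1 and pdr3 grown in galactose medium; growth measured after three days at 30 °C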
PrPC TRFRET = inhibitors of human cell surface prion protein PrPC, primary screen, cell-based, TR-FRET; Major prion protein (Homo sapiens), P04156; TR-FRET read-out; inhibition, % at 13.8 µM; 370,000 tested, 0.43% active; in the data active means inhibition above about 24%
SSB-PriA inh = inhibitors of Klebsiella pneumoniae PriA binding to SSB C-terminal tail, primary screen, biochemical, AlphaScreen | AlphaScreen SSBct-PriA binding, biotinylated peptide | 430,000 tested, 0.6% active | PriA–SSB C-terminal tail interaction (Klebsiella pneumoniae) | inhibition, % at 33 µM | AID 1272365, 2023; in the data active means inhibition mostly above about 37%, no sharp cut-off; inactive means mostly below about 20%
PrP 5UTR inh = inhibition of PrP 5' UTR reporter expression; AID 488862, 2010; inhibition, % (no concentration beside the values); 340,000 tested, 0.35% active; cell-based PrP 5' UTR mRNA reporter, plate reader; in the data active means inhibition above about 52%
MazEF act = activators of E. coli MazEF toxin-antitoxin RNase, primary screen, biochemical, fluorescence, uHTS; activation, % at 20 µM; Endoribonuclease toxin MazF (Escherichia coli (strain K12)), P0AE70; FAM/BHQ RNA-DNA oligo cleavage fluorescence, 5 h; AID 504720, 2011; 350,000 tested, 0.32% active; in the data active means activation above about 50%
Target sequence (P0AE70 whole entry, looked up): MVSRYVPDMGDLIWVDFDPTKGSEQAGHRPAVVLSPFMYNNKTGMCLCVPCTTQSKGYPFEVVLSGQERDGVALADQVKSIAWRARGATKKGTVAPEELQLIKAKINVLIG
Large screens that a line does not name were inactive. Hits are enriched below; roughly 1.8% of the tested compounds scored in any of these assays.

CCOc1ccc(-n2c(O)c(/C=C3\C=Nc4ccccc43)c(=O)[nH]c2=O)cc1	MazEF act 120 (no result: SSB-PriA inh)
Cc1ccn(-c2ccc(Nc3ccc(NC(=O)c4ccccc4Br)cc3)nn2)n1	SSB-PriA inh 35 (no result: PfHsp40 yeast, PrPC TRFRET, PrP 5UTR inh, MazEF act)
O=C(Nc1ccc(Cl)cc1)NC1CCCC1Cc1ccco1 (centres undefined)	none (no result: PrPC TRFRET)
CCCn1c(=O)c(C(=O)NCC2CCCO2)c(O)c2ccccc21 (centres undefined)	none
CCOC(=O)C1(Cc2ccccc2C)CCCN(C(=O)c2ccoc2)C1 (centres undefined)	SSB-PriA inh 41
CC(C)(C)S(=O)(=O)N1C[C@H]2CC(=O)C=C2[C@@H]1CCO	none (no result: PfHsp40 yeast, SSB-PriA inh, PrP 5UTR inh, MazEF act)
N#Cc1nccnc1OC1CCC(NS(=O)(=O)Cc2ccc(F)cc2)CC1 (centres undefined)	none (no result: PfHsp40 yeast, PrPC TRFRET, PrP 5UTR inh, MazEF act)
CC1=CC(=O)C(C(C)C)=C/C1=C(\c1cc(C(C)C)c(O)cc1C)c1ccccc1S(=O)(=O)O	SSB-PriA inh 59 (no result: PfHsp40 yeast, PrPC TRFRET, PrP 5UTR inh, MazEF act)
COc1ccc(-c2ccc(=O)n(Cc3ccccc3)n2)cc1	none
CCOC(=O)C=c1sc(=C(C#N)C(=O)NC)n(-c2ccccc2)c1=O	none (no result: PfHsp40 yeast, PrPC TRFRET, PrP 5UTR inh, MazEF act)
COC(=O)c1ccc(C(=O)Nc2nnc(-c3cc(C)n(C)n3)o2)cc1	SSB-PriA inh 95 (no result: PfHsp40 yeast, PrPC TRFRET, PrP 5UTR inh, MazEF act)
O=C(Nc1ccccc1-c1nnn(CC(=O)N2CCOCC2)n1)c1ccccc1F	PfHsp40 yeast 42
COc1ccc(NC(=O)N2CCCC2C(=O)Nc2ccccc2F)cc1 (centres undefined)	none
C(=N\NC1=Nc2cccc3cccc1c23)/c1ccccn1	PfHsp40 yeast 327 (no result: SSB-PriA inh)
CCc1cccc(C)c1N(C(=O)Cn1c(COC)nc2ccccc21)C(C)COC (centres undefined)	SSB-PriA inh 46
O=[N+]([O-])c1cc(O)c2ncccc2c1	SSB-PriA inh 84 (no result: PfHsp40 yeast, PrP 5UTR inh)
COc1ccccc1N1CCN(C(=O)Cc2c(C)nc(SCc3ccccc3)[nH]c2=O)CC1	none (no result: PfHsp40 yeast, PrPC TRFRET, PrP 5UTR inh, MazEF act)
N#CC1=C2SCN(Cc3ccccc3)CN2C(=O)CC1c1ccc2c(c1)OCO2 (centres undefined)	none
N#C/C(=C\c1cn(CCOc2ccccc2)c2ccccc12)C(=O)NCc1cccs1	MazEF act 59
O=[N+]([O-])c1cc([N+](=O)[O-])c2ncccc2c1	SSB-PriA inh 63 (no result: PfHsp40 yeast, PrPC TRFRET, PrP 5UTR inh, MazEF act)
CCN1CCCc2cc(CCNC(=O)c3ccc(C(F)(F)F)cc3)ccc21	none (no result: PfHsp40 yeast, PrPC TRFRET, PrP 5UTR inh, MazEF act)
CC1CCCCC1=NNC(=S)NCCc1ccccc1 (centres undefined)	SSB-PriA inh 43.9 (no result: PfHsp40 yeast, PrPC TRFRET, PrP 5UTR inh, MazEF act)
C[C@@]12C(=O)OC(=O)[C@]1(C)C1CCC2O1	PrPC TRFRET 40.6
Oc1ccccc1/C=N/Nc1nccnc1Cl	none (no result: SSB-PriA inh)
COC1=C[C@H](C(=O)NC2CCN(Cc3ccccc3)CC2)[C@H](C)[C@@H](c2ccccc2)CC1=O	none (no result: PfHsp40 yeast, SSB-PriA inh, PrP 5UTR inh, MazEF act)
OCc1ccc(O)c2ncccc12	PfHsp40 yeast inconclusive, SSB-PriA inh 80
CN(C)c1ccc(-n2cccc2/C=C/[N+](=O)[O-])cc1	PfHsp40 yeast 230
O=C(NCC(c1ccco1)N1CCc2ccccc2C1)c1cccc([N+](=O)[O-])c1 (centres undefined)	none
O=C(N/N=C\c1ccc(-c2ccc([N+](=O)[O-])cc2)o1)c1ccc2c(c1)OCO2	MazEF act 86 (no result: SSB-PriA inh)
CC(=O)N(c1ccccc1)c1c(F)c(F)c(F)c(F)c1F	PfHsp40 yeast 34
COc1ccccc1N(CCC#N)C(=O)CSc1nnc2ccccn12	none
CN(C)CC/C=C1\c2ccccc2Sc2ccc(Cl)cc21	none
Cc1ccc(S(=O)(=O)N2CCCCC2)cc1NC(=O)Cn1cnnn1	none
Cc1ccc2c(c1)C(=O)N1[C@H]3c4ccccc4OC[C@@H]3[C@H](c3ccccc3)[C@]1(C)C(=O)N2	PfHsp40 yeast 128 (no result: PrPC TRFRET)
O=C(/C=C/c1ccccc1)Nc1scc(-c2ccccc2)c1C(=O)O	PfHsp40 yeast 51
Cc1ccccc1C=Nn1c(-c2ccccn2)n[nH]c1=S	SSB-PriA inh 59 (no result: PfHsp40 yeast, PrPC TRFRET, PrP 5UTR inh, MazEF act)
O=c1[nH]c(-c2ccccc2)nn1-c1ccc(Br)cc1Br	PfHsp40 yeast 35
C=CCn1c(O)c(C=Nc2c(C)n(C)n(-c3ccccc3)c2=O)c(=O)[nH]c1=O	none
CC(C)C(=O)C1=Cc2cc([N+](=O)[O-])ccc2OC1N1CCOCC1 (centres undefined)	none
COc1cc(OC)c(-c2c3cc(O)c(=O)cc-3oc3cc(O)c(O)cc23)cc1OC	PfHsp40 yeast 228
CC12CCC(=O)N1C(C(=O)OCC(=O)Nc1cccc(Br)c1)CS2 (centres undefined)	none
Cc1ccc(-c2csc(NC(=O)c3ccccc3F)c2C(=O)O)cc1	PfHsp40 yeast 34
CCOC(=O)C1CCCN(c2ccc(S(=O)(=O)Cc3ccc(Cl)cc3)nn2)C1 (centres undefined)	none (no result: PfHsp40 yeast, PrPC TRFRET, PrP 5UTR inh, MazEF act)
Cc1ccccc1C1C(C#N)=C2N=C(N)c3ccccc3N2C2=C1C(=O)CCC2 (centres undefined)	none
CSc1ccccc1OCc1cc(C(=O)N2CCN(C)C(c3ccccc3)C2)no1 (centres undefined)	PfHsp40 yeast 78
O=C1C(=Cc2cccn2-c2ccc(O)cc2)C(=O)c2ccccc21	MazEF act 263
Oc1cc(Cl)cc2cccnc12	SSB-PriA inh 84 (no result: PfHsp40 yeast, PrPC TRFRET, PrP 5UTR inh, MazEF act)
O=C(NN=C1CCC(=NNC(=O)c2ccccn2)CC1)c1ccccn1	SSB-PriA inh 85
COc1ccc(N=Nc2cc(OC)c(N)cc2OC)cc1	SSB-PriA inh 62
Nc1cc([N+](=O)[O-])ccc1Nc1ccc(O)cc1	none
CC(C)(C)n1nc(Cc2cccc3ccccc23)c2c(N)ncnc21	PfHsp40 yeast 552
Oc1c(Br)cc(-c2ccccc2)cc1Br	PfHsp40 yeast 580
CCNC(=O)c1csc(N)n1	none (no result: PfHsp40 yeast, PrPC TRFRET, PrP 5UTR inh, MazEF act)
COc1ccc(CC(=O)NCCc2ccc3c(c2)CCCN3C)cc1	none (no result: PfHsp40 yeast, PrPC TRFRET, PrP 5UTR inh, MazEF act)
COC(=O)c1cc(-c2ccc(OC)cc2)nc2nc(SC)[nH]c(=O)c12	none
Cc1cccc(CCNC(=O)C2CCC(CNS(=O)(=O)c3cccs3)CC2)c1 (centres undefined)	none
Cc1ccsc1C(O)CNC(=O)c1ccccc1S(=O)(=O)C(F)F (centres undefined)	none (no result: PfHsp40 yeast, PrPC TRFRET, PrP 5UTR inh, MazEF act)
O=C(O)Cc1ccc(O)c2ncccc12	SSB-PriA inh 87 (no result: PfHsp40 yeast, PrPC TRFRET, PrP 5UTR inh, MazEF act)
CCOC(=O)N1CCN(c2cc(=O)n(-c3ccc(Cl)cc3)c(=O)[nH]2)CC1	none (no result: PfHsp40 yeast, PrPC TRFRET, PrP 5UTR inh, MazEF act)
NC(=O)CN1CCN(C(=O)Nc2ccccc2)CC1	PfHsp40 yeast 76
O=C(c1csc2c1CCCC2)N1CCN(c2cccc(C(F)(F)F)c2)CC1	none
COc1ccc(N/C=C2\C(=O)CCc3c2oc2cc(Cl)c(O)c(Cl)c32)cc1	MazEF act 120.4
Cc1c(C(=O)c2ccccc2)oc2cc(NC(=O)C3CC3)ccc12	none (no result: PfHsp40 yeast, PrPC TRFRET, PrP 5UTR inh, MazEF act)
COc1ccc(CCS(=O)(=O)NCC2CCN(C(=O)c3cccnc3)CC2)cc1	none (no result: PfHsp40 yeast, PrPC TRFRET, PrP 5UTR inh, MazEF act)
CCCCOc1cccc(C2C(C(=O)c3ccc(C)o3)=C(O)C(=O)N2c2nnc(C)s2)c1 (centres undefined)	MazEF act 154
CC1=Nc2ccc(C)cc2/C1=C/c1c(N)n2nc(CC(=O)N3CCOCC3)sc2nc1=O	none (no result: SSB-PriA inh)
C[C@H](C[C@H](O)[C@H]1OC1(C)C)C1=C2C[C@H](O)C3[C@@]4(C)CCC(=O)C(C)(C)C4CC[C@]3(C)[C@@]2(C)CC1 (some centres undefined)	PfHsp40 yeast 40.2
O=C(Nc1cccc(C(F)(F)F)c1)N1CCN(c2ccc(-n3cccn3)nn2)CC1	none (no result: PfHsp40 yeast, PrPC TRFRET, PrP 5UTR inh, MazEF act)
